bovine MsrA act: activates bovine MsrA enzyme; purified bovine MsrA, absorbance read-out; actives 0.3% (n = 360,000); activation, % at 10.6 µM; in the data active means activation above about 7.5%
PLC-beta3 inh: inhibitors of human phospholipase C beta3. Purified PLC-beta3, fluorogenic substrate, fluorescence. inhibition, % at 12.2 µM. actives 0.18% (n = 370,000)
Target sequence (Q01970 whole entry, looked up): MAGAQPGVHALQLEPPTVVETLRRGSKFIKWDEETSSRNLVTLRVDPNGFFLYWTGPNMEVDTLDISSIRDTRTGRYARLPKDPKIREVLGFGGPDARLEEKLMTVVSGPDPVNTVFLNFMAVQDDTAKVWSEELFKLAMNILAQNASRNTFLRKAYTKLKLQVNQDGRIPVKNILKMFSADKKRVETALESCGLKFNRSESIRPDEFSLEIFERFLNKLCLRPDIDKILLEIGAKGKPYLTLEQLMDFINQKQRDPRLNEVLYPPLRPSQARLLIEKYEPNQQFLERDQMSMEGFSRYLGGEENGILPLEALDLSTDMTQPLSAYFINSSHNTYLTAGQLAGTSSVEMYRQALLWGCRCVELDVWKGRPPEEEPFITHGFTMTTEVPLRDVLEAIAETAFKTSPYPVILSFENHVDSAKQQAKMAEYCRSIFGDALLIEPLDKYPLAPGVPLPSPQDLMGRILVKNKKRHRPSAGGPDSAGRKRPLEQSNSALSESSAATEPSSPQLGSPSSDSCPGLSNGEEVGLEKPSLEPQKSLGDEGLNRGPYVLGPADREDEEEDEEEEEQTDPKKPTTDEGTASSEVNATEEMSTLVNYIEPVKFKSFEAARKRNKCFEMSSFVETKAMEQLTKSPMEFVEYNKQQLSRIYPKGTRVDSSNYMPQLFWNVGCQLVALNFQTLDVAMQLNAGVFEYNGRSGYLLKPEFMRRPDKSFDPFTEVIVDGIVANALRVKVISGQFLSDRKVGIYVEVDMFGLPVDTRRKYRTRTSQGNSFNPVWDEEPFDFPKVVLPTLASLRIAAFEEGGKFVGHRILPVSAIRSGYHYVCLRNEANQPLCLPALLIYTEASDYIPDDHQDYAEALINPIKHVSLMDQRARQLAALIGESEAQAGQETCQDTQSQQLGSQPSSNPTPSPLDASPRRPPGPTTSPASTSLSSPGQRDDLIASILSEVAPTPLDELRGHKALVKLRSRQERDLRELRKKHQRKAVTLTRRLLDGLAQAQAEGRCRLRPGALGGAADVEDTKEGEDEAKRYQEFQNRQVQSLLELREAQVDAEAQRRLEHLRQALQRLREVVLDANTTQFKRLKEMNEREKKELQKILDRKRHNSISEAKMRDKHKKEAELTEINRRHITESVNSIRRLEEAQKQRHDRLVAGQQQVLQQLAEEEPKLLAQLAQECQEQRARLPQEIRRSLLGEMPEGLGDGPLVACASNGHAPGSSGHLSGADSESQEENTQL
PLCg1 inh: inhibitors of human phospholipase C gamma1 | purified PLC-gamma1, fluorogenic substrate, fluorescence | inhibition, % at 12.2 µM | actives 0.84% (n = 370,000); in the data active means inhibition above about 9.5%
MsrA inhibitor: inhibits bovine methionine sulfoxide reductase A. actives 0.75% (n = 360,000). purified bovine MsrA, absorbance read-out. AID 651718. inhibition, % at 15.5 µM; in the data active means inhibition above about 4.5%
PLCgamma1 ctr: PLC-gamma1 inhibition, counter-screen for PLC-beta3 hits | shares compounds with PLCg1 inh | purified PLC-gamma1, fluorogenic substrate, fluorescence | inhibition, % at 12.3 µM | actives 3.1% (n = 3,300) | AID 743258; in the data active means inhibition above about 9.5%
PLCb3 confirm: confirmation of human PLC-beta3 inhibitors. shares compounds with PLCg1 inh. purified PLC-beta3, fluorogenic substrate fluorescence. inhibition, % at 12.3 µM. actives 1% (n = 3,300)
A number is an active result; . = inactive; / = no result given. Most compounds without a hit are left out; they make up all but 1.9% or so of the library. Unless noted, no stated cut-off is given here; in the data, active means inhibition above about 11%; inactive means the rest.

SMILES | bovine MsrA act | PLC-beta3 inh | PLCg1 inh | MsrA inhibitor | PLCgamma1 ctr | PLCb3 confirm
CCc1ccccc1NC(=O)CN(C)C(=O)COC(=O)c1c(Cl)cccc1Cl | . | . | . | . | / | /
Cc1cc(C(=O)Nc2ccccc2N2CCCCC2)no1 | . | . | 9.8 | . | . | .
Cc1cc(C(=O)NN=Cc2ccccc2C(=O)O)n[nH]1 | / | . | . | / | / | /
CN(C(=O)COc1cccc(C#N)c1)C1CCS(=O)(=O)C1 (stereo unspecified) | . | . | 11 | . | . | .
COc1ccc(CN2CCC(CNC(=O)NC3CCC(C)CC3)CC2)cc1 (stereo unspecified) | / | . | . | / | / | /
O=C(O)CN1C(=O)C2C3CCC(C3)C2C1=O (stereo unspecified) | . | . | 14 | . | . | .
CCc1cc(-c2nnn(CCC3COCCO3)c2C(C)(C)O)ccc1-c1cn(CCc2c[nH]c3ccccc23)nn1 (stereo unspecified) | . | . | . | . | / | /
O=C(NCCc1ccncc1)C(F)(F)F | . | . | 11 | . | . | .
COc1ccc(-n2sc3c(c2=S)-c2cc(OC)ccc2NC3(C)C)cc1 | . | . | . | . | / | /
O=C(Nc1ccccc1)C1C2CCC3C(CCC21)C3(Cl)Cl (stereo unspecified) | . | . | 11 | . | . | .
O=C(NCCN1C(=O)CSC1=O)C1CC(=O)N(c2ccccc2)C1 (stereo unspecified) | . | . | 10.2 | . | . | .
COc1cccc(C(=O)NCC2CCN(C(=O)C(=O)c3cc4ccccc4o3)CC2)c1 | / | . | . | . | / | /
O=[N+]([O-])c1cccc(-c2c(-c3ccccc3)ncc3ccc(F)cc23)c1 | . | 11 | . | . | . | .
CCc1cccc(NS(=O)(=O)c2c(C)n[nH]c2C)c1 | . | . | 9.8 | . | . | .
COc1ccc(-c2cc(C(F)(F)F)n3nc(N)nc3n2)cc1 | . | / | / | / | / | /
COC(=O)C[C@@H]1CC[C@H]2[C@@H](COc3ccc(NC(=O)c4ccc(Cl)cc4)cc3C(=O)N2C)O1 | / | . | 12 | / | . | .
C[C@H]1CN([C@@H](C)CO)S(=O)(=O)c2ccc(Br)cc2O[C@H]1CN(C)C(=O)CCN1CCCCC1 | . | . | . | . | / | /
CC1=[N+]([O-])C(C)(C)CC(C)(C)c2ccccc21 | . | 11.7 | . | . | . | .
CCO[C@H]1OC(C(=O)Nc2ccccc2)=C[C@@H](c2ccc(C(F)(F)F)cc2)[C@@H]1CCCO | . | . | 10 | . | . | .
COC(=O)CCC(C)C1CCC2C3CCC4CC(O)CCC4(C)C3=CC(=O)C12C (stereo unspecified) | . | 11.1 | . | . | . | .
Cc1cc(C)c(NC(=S)NCCO)c(C)c1 | . | . | . | . | / | /
O=C(c1ccc2c(c1)C(=O)NC2=O)c1ccc2c(c1)C(=O)NC2=O | / | . | . | . | / | /
COC(=O)[C@]12C[C@H](CC(=O)NCC34CC5CC(CC(C5)C3)C4)C(=O)N(Cc3cccc4ccccc34)C1=C[C@H](COCc1ccccc1)O[C@@H]2C | / | . | . | / | / | /
Cc1cccc(NS(=O)(=O)c2cccc3nsnc23)c1 | . | . | . | . | / | /
C=CCC[C@@H](Cc1ccc(F)cc1)C(=O)OC[C@@H]1CCCN1C(=O)[C@@H](CC=C)CC(=O)N[C@@H](CO)Cc1ccccc1 | . | . | 10.8 | . | . | .
SMILES | bovine MsrA act | PLC-beta3 inh | PLCg1 inh | MsrA inhibitor | PLCgamma1 ctr | PLCb3 confirm
CCC(=O)N1CCC1(C)C(=O)Nc1cccc2c1CCCC2 (stereo unspecified) | . | . | . | . | / | /
COc1cccc(-c2ccc3ncnc(NCc4ccc5c(c4)OCO5)c3c2)c1 | . | 12 | 11 | . | . | .
CC1(C(=O)NS(=O)(=O)c2cccc(Cl)c2)CCN1C(=O)Cc1ccsc1 (stereo unspecified) | . | . | 10 | . | . | .
Cc1nn(CCC#N)c2nc(-c3ccccc3)cc(C(F)(F)F)c12 | . | . | . | . | / | /
Cc1ccc(Nc2cc(C)nc3ncnn23)c(Cl)c1 | . | . | . | . | / | /
C[C@H]1CN(C(=O)OC(C)(C)C)CCN1c1ccc(N2CC[C@H](O)C2)c(C#N)c1 | / | . | . | . | / | /
CCCNC(=O)Nc1ccc2c(c1)C(=O)N(C)[C@H]1CC[C@@H](CC(=O)OC)O[C@H]1CO2 | / | . | . | / | / | /
Cc1ccc([C@H]2C[C@]34CN(Cc5ccccc5)S(=O)(=O)[C@H]3C[C@H]2O4)cc1 | / | . | . | . | / | /
CCN(CC)c1nc(N)c([N+](=O)[O-])c(NCCO)n1 | . | . | 10.3 | 4.7 | . | .
Cc1ccc(N(CC(=O)NCc2cccnc2)S(C)(=O)=O)cc1C | . | . | 12 | . | . | .
OC[C@@H]1CN(CCN2CCOCC2)C[C@H](n2cnc3c(N4CCCC4)ncnc32)O1 | . | . | . | . | / | /
CCCCCC(=O)Nc1ccc(Cl)cn1 | . | . | . | . | / | /
Cc1ccc(-c2nnc(SCC(=O)NC3CCCC3)n2N)cc1 | . | . | 12 | . | . | .
Cc1ccccc1C(=O)N1CCC[C@@H]1C(=O)N1CCC[C@H]1C(=O)NCc1ccccc1 | / | . | . | . | / | /
CCCCCCCCN1C(=O)[C@@H](CC(=O)NCc2cccc(C(F)(F)F)c2)C[C@@]2(C(=O)OC)C1=C[C@H](C1CCCC1)O[C@@H]2C | / | . | . | . | / | /
O=C1NC[C@@H](Cc2ccc(O)cc2)N(CCc2cc(C(F)(F)F)cc(C(F)(F)F)c2)C1=O | . | 11 | . | . | . | .
N#CCOc1nc(N2CCOCC2)nc(N2CCOCC2)n1 | . | . | 10.0 | . | . | .
COc1ccc(NS(=O)(=O)c2cccc(C(=O)NNC(=O)c3cc(C)oc3C)c2)cc1 | . | . | . | . | / | /
O=c1oc2ccc3ccccc3c2cc1-c1nc2ccccc2o1 | . | . | . | . | / | /
COc1cccc(NC(=O)C2CCCN2C(=O)NC2CCC(C)CC2)c1 (stereo unspecified) | / | . | . | / | / | /
Cc1ccc(C2=CC(=O)C[C@H](c3ccc4c(c3)OCO4)C2)cc1 | . | . | . | . | / | /
CC1CCCCC1NC(=S)NC(=O)c1ccccc1Br (stereo unspecified) | . | . | . | . | / | /
CS(=O)(=O)N1CCN(c2ccccc2[N+](=O)[O-])CC1 | . | . | 15 | . | . | .
Cc1ccc(CNCC(O)(c2ccccc2)c2ccc(Cl)cc2)cc1 (stereo unspecified) | . | . | . | . | / | /
O=C(Cn1c(NCCCO)nc2ccccc21)c1ccc(Br)cc1 | . | 12 | . | . | . | .
O=C1NC[C@H](Cc2ccc(O)cc2)N(C[C@@H]2CCCN2C[C@H](Cc2ccc(O)cc2)N2C[C@H](Cc3ccccc3)N(CCc3ccccc3)C(=O)C2=O)C1=O | . | 12 | . | . | . | .
CCCS(=O)(=O)NC(=O)C1(C)CCN(C(=O)c2cc(C)on2)C1 (stereo unspecified) | . | . | 9.5 | . | . | .
Oc1ccc(C[C@H]2CN([C@@H](Cc3ccccc3)CN3CCCC3CN3C(=S)NC[C@@H]3Cc3ccccc3)C(=S)N2CC2CCCCC2)cc1 (stereo partly specified) | . | . | . | . | / | /
CC1(C(=O)NS(=O)(=O)c2cccc(Cl)c2)CCN1C(=O)Cc1ccc(-c2ccccc2)cc1 (stereo unspecified) | . | . | . | . | / | /
CC(C)N(Cc1ccccc1)C(=O)CN1C(=O)NC2(CCCC2)C1=O | . | . | 10 | . | . | .
